Experimental data published in the supplement of paper PMC6411743.
± gives the standard deviation of the averaged measurements. Targets with the largest changes are over-represented here; the source holds about 5,400 in all.

Compound: Nc1nc2c(ncn2[C@@H]2O[C@H](COP(=O)(O)OP(=O)(O)OP(=O)(O)O)[C@@H](O)[C@H]2O)c(=O)[nH]1 [guanosine triphosphate]
Test: NP40-soluble protein abundance relative to vehicle (solubility fold change) (ratio); higher = more soluble protein in presence of GTP
Details: concentration: 8mM
Method in brief: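 Data come from three independent experiments in which Dounce-homogenised Jurkat crude lysate was treated at eight concentrations from 0.1 to 10 mM. Treatment ran 10 min at room temperature and then 3 min at 37 °C, after which 0.8% NP40 and benzonase were added for 60 min at 4 °C before ultracentrifugation. The supernatant underwent TMT labelling and LC-MS/MS, and vsn-normalised intensities were expressed as fold change against the detergent-processed vehicle in each replicate.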

UniProt Q9NQ29, sequence (Q9NQ29 whole entry, one chain of several): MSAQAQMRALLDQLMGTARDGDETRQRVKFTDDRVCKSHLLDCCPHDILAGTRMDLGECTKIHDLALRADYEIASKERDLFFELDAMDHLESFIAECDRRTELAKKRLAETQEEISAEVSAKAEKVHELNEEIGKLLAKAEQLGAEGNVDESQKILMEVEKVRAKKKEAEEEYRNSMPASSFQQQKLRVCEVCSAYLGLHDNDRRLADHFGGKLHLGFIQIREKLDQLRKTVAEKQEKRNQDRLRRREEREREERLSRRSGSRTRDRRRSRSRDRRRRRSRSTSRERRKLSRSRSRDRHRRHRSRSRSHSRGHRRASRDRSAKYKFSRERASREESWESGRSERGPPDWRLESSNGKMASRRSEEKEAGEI
UniProt Q9BTT0, sequence (Q9BTT0 whole entry, one chain of several): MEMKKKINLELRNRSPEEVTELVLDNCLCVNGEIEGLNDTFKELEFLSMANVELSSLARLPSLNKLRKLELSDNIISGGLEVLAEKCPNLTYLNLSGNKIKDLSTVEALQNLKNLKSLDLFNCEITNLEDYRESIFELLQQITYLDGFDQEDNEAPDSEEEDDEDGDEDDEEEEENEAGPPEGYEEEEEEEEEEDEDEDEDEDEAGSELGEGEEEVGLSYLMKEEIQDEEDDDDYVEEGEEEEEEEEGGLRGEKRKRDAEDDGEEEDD
UniProt Q9UHB6, sequence (Q9UHB6 whole entry, one chain of several): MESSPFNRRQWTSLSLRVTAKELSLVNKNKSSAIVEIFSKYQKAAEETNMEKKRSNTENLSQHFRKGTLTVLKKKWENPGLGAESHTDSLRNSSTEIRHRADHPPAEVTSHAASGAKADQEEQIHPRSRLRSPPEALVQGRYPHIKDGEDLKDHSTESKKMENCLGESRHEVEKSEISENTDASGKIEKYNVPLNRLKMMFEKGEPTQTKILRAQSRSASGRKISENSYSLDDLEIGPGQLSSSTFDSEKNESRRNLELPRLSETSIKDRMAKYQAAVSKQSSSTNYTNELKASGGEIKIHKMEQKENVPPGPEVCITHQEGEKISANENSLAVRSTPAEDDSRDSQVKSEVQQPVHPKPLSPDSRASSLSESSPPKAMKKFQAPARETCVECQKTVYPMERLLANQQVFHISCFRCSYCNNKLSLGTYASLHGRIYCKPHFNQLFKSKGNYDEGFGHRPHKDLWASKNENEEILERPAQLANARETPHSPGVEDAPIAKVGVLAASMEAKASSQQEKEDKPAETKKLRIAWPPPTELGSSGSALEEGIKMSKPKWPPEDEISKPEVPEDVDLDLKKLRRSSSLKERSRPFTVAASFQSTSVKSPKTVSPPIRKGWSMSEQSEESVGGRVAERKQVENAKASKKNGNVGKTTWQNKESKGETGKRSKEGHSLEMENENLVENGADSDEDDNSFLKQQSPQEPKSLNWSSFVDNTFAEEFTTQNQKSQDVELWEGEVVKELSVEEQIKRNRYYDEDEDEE
UniProt Q96B45, sequence (Q96B45 whole entry, looked up, one chain of several): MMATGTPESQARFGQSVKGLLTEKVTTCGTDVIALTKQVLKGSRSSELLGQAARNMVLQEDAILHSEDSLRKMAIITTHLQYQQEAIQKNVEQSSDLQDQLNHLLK
UniProt Q15004, sequence (Q15004 whole entry, one chain of several): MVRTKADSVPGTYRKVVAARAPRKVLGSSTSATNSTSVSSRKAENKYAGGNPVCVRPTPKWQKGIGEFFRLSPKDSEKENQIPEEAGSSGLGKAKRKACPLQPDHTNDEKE
UniProt O60268, sequence (O60268 whole entry, one chain of several): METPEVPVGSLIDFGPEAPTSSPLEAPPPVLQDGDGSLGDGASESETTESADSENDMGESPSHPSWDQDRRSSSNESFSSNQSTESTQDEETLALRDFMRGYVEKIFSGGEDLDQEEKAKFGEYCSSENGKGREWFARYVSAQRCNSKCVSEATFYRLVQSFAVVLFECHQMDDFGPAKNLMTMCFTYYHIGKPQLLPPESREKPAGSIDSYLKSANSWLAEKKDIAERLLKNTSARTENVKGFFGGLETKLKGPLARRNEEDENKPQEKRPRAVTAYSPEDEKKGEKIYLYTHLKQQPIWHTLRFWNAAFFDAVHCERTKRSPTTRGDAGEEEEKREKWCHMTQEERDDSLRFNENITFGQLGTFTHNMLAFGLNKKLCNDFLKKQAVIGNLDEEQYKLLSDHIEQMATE
UniProt Q9BQ39, sequence (Q9BQ39 whole entry, one chain of several): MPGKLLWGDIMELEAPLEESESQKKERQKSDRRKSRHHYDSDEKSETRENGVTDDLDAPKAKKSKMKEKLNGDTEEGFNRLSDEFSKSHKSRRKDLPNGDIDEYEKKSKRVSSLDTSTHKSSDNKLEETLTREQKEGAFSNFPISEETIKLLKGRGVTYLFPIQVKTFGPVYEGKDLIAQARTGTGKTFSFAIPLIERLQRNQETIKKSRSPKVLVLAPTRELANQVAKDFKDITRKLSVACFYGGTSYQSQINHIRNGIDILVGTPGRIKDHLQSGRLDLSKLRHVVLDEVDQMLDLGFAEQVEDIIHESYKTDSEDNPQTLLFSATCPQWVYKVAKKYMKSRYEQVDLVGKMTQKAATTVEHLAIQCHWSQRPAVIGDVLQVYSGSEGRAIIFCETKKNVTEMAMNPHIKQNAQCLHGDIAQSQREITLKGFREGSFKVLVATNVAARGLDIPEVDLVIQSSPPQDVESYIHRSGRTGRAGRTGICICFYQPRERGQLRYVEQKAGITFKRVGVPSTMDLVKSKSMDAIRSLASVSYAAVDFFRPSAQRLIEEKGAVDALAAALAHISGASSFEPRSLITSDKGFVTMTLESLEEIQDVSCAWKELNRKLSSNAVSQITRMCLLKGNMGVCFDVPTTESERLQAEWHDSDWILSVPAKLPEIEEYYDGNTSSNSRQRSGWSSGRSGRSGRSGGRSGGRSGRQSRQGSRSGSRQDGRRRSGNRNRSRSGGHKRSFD
UniProt P02792, sequence (P02792 whole entry, one chain of several): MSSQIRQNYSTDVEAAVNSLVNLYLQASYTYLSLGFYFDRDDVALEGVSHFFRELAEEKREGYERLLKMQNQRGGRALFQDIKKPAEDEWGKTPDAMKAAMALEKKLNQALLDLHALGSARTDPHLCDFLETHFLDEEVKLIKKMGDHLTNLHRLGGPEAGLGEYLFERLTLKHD
UniProt P56556, sequence (P56556 whole entry, one chain of several): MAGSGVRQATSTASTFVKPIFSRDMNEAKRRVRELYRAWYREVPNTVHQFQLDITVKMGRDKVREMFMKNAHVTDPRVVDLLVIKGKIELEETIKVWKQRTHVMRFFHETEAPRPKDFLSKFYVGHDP
UniProt Q6UW02, sequence (Q6UW02 whole entry, one chain of several): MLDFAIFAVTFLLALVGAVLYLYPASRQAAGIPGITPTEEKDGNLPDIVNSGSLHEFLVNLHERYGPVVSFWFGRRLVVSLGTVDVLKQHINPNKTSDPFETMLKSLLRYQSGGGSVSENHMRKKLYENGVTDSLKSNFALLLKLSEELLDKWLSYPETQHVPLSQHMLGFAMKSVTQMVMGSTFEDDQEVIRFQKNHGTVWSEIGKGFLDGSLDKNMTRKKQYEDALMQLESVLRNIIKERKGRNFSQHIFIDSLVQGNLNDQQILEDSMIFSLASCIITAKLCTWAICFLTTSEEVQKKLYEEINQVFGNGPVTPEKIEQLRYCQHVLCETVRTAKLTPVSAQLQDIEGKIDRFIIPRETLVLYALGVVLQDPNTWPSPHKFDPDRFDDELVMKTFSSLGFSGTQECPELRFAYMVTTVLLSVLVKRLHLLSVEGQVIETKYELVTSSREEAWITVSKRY
UniProt P09234, sequence (P09234 whole entry, one chain of several): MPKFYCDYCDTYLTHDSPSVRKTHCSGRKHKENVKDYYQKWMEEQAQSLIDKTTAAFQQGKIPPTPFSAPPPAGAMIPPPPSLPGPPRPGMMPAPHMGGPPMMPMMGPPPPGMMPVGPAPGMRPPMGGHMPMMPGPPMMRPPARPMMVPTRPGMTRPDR
UniProt Q9NZ52, sequence (Q9NZ52 whole entry, one chain of several): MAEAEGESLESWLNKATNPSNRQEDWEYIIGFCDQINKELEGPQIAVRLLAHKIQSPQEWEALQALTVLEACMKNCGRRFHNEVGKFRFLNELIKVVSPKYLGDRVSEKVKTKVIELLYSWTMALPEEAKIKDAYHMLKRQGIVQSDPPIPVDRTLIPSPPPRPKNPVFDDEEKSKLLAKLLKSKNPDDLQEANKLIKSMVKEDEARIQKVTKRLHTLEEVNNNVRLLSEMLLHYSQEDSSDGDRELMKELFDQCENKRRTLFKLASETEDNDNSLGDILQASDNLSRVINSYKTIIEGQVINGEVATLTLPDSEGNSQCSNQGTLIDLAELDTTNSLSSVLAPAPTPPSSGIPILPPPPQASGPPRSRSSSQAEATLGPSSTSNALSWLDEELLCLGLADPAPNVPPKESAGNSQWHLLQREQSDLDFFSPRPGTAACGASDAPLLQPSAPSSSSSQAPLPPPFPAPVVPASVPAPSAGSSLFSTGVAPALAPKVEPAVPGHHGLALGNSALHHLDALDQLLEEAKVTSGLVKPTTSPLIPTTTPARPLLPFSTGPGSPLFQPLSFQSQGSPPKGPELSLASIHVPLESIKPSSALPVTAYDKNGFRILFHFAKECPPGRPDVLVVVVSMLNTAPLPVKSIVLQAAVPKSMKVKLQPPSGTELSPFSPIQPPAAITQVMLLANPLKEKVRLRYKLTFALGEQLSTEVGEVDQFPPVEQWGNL
UniProt Q15005, sequence (Q15005 whole entry, one chain of several): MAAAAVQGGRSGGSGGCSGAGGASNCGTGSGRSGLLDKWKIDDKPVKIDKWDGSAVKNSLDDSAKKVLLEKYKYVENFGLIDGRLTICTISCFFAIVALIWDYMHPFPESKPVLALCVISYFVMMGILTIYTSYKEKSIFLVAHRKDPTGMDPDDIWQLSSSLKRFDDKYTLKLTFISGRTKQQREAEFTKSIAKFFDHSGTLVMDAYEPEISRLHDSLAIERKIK
UniProt P01850, sequence (P01850 whole entry): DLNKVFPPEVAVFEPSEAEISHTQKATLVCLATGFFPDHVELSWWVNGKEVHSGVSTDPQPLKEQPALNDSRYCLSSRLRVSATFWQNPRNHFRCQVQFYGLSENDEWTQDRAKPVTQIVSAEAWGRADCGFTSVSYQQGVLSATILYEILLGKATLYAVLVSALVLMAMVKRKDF

Target	NP40-soluble protein abundance
A0A087WVC1|Q9BQ39 (UniProt Q9BQ39)	3.85 ± 0.56
A8MXF6|B7ZBD5|Q9UBK7|Q9UBK7-2|Q9UBK7-3|Q9UNT1|Q9UNT1-2|Q9UNT1-3 (UniProt Q9UNT1+Q9UBK7+B7ZBD5+A8MXF6)	0.949 ± 0.053
D6RIH7|Q9UM22 (UniProt Q9UM22)	0.88 ± 0.085
A6NHB5|A6NHN7|Q14202|Q14202-2 (UniProt Q14202)	1.46 ± 0.15
G3V5T0|O43708 (UniProt O43708)	0.819 ± 0.096
A0A0C4DFX4|Q6ZRS2|Q6ZRS2-2|Q6ZRS2-3 (UniProt Q6ZRS2)	1.86 ± 0.33
B8ZZ10|Q9NQ29|Q9NQ29-2|Q9NQ29-3 (UniProt Q9NQ29)	2.21 ± 0.28
E9PGC0|P20936|P20936-2|P20936-4 (UniProt P20936)	0.961 ± 0.048
A0A087WYN9|Q7Z478 (UniProt Q7Z478)	1.86 ± 0.27
D6R938|E9PBG7|E9PF82|Q13557|Q13557-10|Q13557-11|Q13557-12|Q13557-3|Q13557-4|Q13557-5|Q13557-6|Q13557-8|Q13557-9 (UniProt Q13557)	1.09 ± 0.17
E9PFN5|Q9Y2Q3 (UniProt Q9Y2Q3)	0.829 ± 0.082
A8MQB8|G3V0J0|Q06787|Q06787-2|Q06787-3|Q06787-4|Q06787-5|Q06787-6|Q06787-7|Q06787-8|Q06787-9 (UniProt Q06787)	1.8 ± 0.048
F8W8G5|P10242|P10242-10|P10242-11|P10242-2|P10242-4|P10242-7|P10242-8|P10242-9 (UniProt P10242)	1.15 ± 0.044
C9JWC4|Q8NCD3|Q8NCD3-2|Q8NCD3-3 (UniProt Q8NCD3)	1.2 ± 0.055
A0A0B4J1R7|Q96B45 (UniProt Q96B45)	1.02 ± 0.12
A0A0U1RRH6|O94880|O94880-2 (UniProt O94880)	1.65 ± 0.25
H3BMU3|O60268|O60268-3 (UniProt O60268)	0.919 ± 0.067

Target	NP40-soluble protein abundance
E9PHG5|Q6UW02|Q6UW02-2 (UniProt Q6UW02)	0.882 ± 0.25
E9PSH8|P07766 (UniProt P07766)	0.978 ± 0.068
E9PPH5|Q9BTT0|Q9BTT0-3 (UniProt Q9BTT0)	0.958 ± 0.038
A0A087X256|Q2M389 (UniProt Q2M389)	1.02 ± 0.068
F8VQE1|Q9UHB6|Q9UHB6-2|Q9UHB6-4|Q9UHB6-5 (UniProt Q9UHB6)	1.95 ± 0.29
A0A087X1B9|P02792 (UniProt P02792)	1.43 ± 0.17
A0A087WUC6|E9PI68|Q15005|E9PL01 (UniProt Q15005)	0.859 ± 0.055
H0YKX3|Q15004 (UniProt Q15004)	1.19 ± 0.031
A0A087WZV8|A0A0G2JN66 (UniProt P01850)	0.977 ± 0.04
A0A087WYN2|J3KSS7|Q9NZ52|Q9NZ52-4 (UniProt Q9NZ52)	0.921 ± 0.08
A0A0C4DGS0|P56556 (UniProt P56556)	0.939 ± 0.064
E7EW84|Q8TAG9 (UniProt Q8TAG9)	0.882 ± 0.025
C9JRJ5|Q9UGP4 (UniProt Q9UGP4)	1.01 ± 0.038
A0A0A0MRR7|P09234 (UniProt P09234)	1.71 ± 0.2
A0A0B4J1Z1|C9JAB2|Q16629|Q16629-2|Q16629-3|Q16629-4 (UniProt Q16629)	1.74 ± 0.47
A0A0A0MRF6|Q99996|Q99996-2|Q99996-3|Q99996-5|Q99996-6 (UniProt Q99996)	1.18 ± 0.14

Same assay, conditions: concentration: 10mM

Target	NP40-soluble protein abundance
A0A087WVC1|Q9BQ39 (UniProt Q9BQ39)	4.45 ± 0.47
A8MXF6|B7ZBD5|Q9UBK7|Q9UBK7-2|Q9UBK7-3|Q9UNT1|Q9UNT1-2|Q9UNT1-3 (UniProt Q9UNT1+Q9UBK7+B7ZBD5+A8MXF6)	0.94158 ± 0.00038
D6RIH7|Q9UM22 (UniProt Q9UM22)	0.889 ± 0.11
A6NHB5|A6NHN7|Q14202|Q14202-2 (UniProt Q14202)	1.42 ± 0.16
G3V5T0|O43708 (UniProt O43708)	0.815 ± 0.091
A0A0C4DFX4|Q6ZRS2|Q6ZRS2-2|Q6ZRS2-3 (UniProt Q6ZRS2)	1.83 ± 0.29
B8ZZ10|Q9NQ29|Q9NQ29-2|Q9NQ29-3 (UniProt Q9NQ29)	2.22 ± 0.28
E9PGC0|P20936|P20936-2|P20936-4 (UniProt P20936)	0.899 ± 0.031
A0A087WYN9|Q7Z478 (UniProt Q7Z478)	1.86 ± 0.19
D6R938|E9PBG7|E9PF82|Q13557|Q13557-10|Q13557-11|Q13557-12|Q13557-3|Q13557-4|Q13557-5|Q13557-6|Q13557-8|Q13557-9 (UniProt Q13557)	1.14 ± 0.14
E9PFN5|Q9Y2Q3 (UniProt Q9Y2Q3)	0.86 ± 0.079
A8MQB8|G3V0J0|Q06787|Q06787-2|Q06787-3|Q06787-4|Q06787-5|Q06787-6|Q06787-7|Q06787-8|Q06787-9 (UniProt Q06787)	2.1 ± 0.11
F8W8G5|P10242|P10242-10|P10242-11|P10242-2|P10242-4|P10242-7|P10242-8|P10242-9 (UniProt P10242)	1.13 ± 0.051
C9JWC4|Q8NCD3|Q8NCD3-2|Q8NCD3-3 (UniProt Q8NCD3)	1.13 ± 0.081
A0A0B4J1R7|Q96B45 (UniProt Q96B45)	1.06 ± 0.18
A0A0U1RRH6|O94880|O94880-2 (UniProt O94880)	1.78 ± 0.25
H3BMU3|O60268|O60268-3 (UniProt O60268)	0.998 ± 0.096

Target	NP40-soluble protein abundance
E9PHG5|Q6UW02|Q6UW02-2 (UniProt Q6UW02)	0.884 ± 0.14
E9PSH8|P07766 (UniProt P07766)	0.983 ± 0.11
E9PPH5|Q9BTT0|Q9BTT0-3 (UniProt Q9BTT0)	1.08 ± 0.079
A0A087X256|Q2M389 (UniProt Q2M389)	0.889 ± 0.024
F8VQE1|Q9UHB6|Q9UHB6-2|Q9UHB6-4|Q9UHB6-5 (UniProt Q9UHB6)	2.21 ± 0.23
A0A087X1B9|P02792 (UniProt P02792)	1.68 ± 0.12
A0A087WUC6|E9PI68|Q15005|E9PL01 (UniProt Q15005)	0.843 ± 0.061
H0YKX3|Q15004 (UniProt Q15004)	1.09 ± 0.039
A0A087WZV8|A0A0G2JN66 (UniProt P01850)	0.976 ± 0.046
A0A087WYN2|J3KSS7|Q9NZ52|Q9NZ52-4 (UniProt Q9NZ52)	0.896 ± 0.057
A0A0C4DGS0|P56556 (UniProt P56556)	1.01 ± 0.1
E7EW84|Q8TAG9 (UniProt Q8TAG9)	0.966 ± 0.18
C9JRJ5|Q9UGP4 (UniProt Q9UGP4)	0.965 ± 0.034
A0A0A0MRR7|P09234 (UniProt P09234)	1.82 ± 0.24
A0A0B4J1Z1|C9JAB2|Q16629|Q16629-2|Q16629-3|Q16629-4 (UniProt Q16629)	1.75 ± 0.52
A0A0A0MRF6|Q99996|Q99996-2|Q99996-3|Q99996-5|Q99996-6 (UniProt Q99996)	1.12 ± 0.13
